Measured values published in PubChem BioAssay AID1159580 (chemical genetic matrix, 2015).
Where “and” joins values, the source holds several entries; their conditions need not be identical. Identical values can stand only once. Out of some 5,500 compounds screened, about 2,000 (36%) were called active. Not shown: some 18% with an inconclusive outcome. Cut-off read from the data, not from the text of the source: active = normalized growth mostly below about 0.91 (no sharp cut-off); inconclusive = no clear call, values can overlap the other calls; inactive = mostly above about 0.92. Some of the results follow.

Experiment: chemical genetic growth profiling, strain panel (AID 1159580);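 note: tested at 20 µM; growth read once vehicle control cultures reached saturation at 30 °C; 1 = growth at the plate median or of vehicle wells; lower values mean less growth of the strain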
Conditions: S. cerevisiae deletion strains, growth OD

Measured: normalized growth

COc1ccc2c(c1)OC[C@@H](Cc1ccc(OC)c(OC)c1)[C@@H]2O
inactive: locus YAL013W, strain DEP1, active compounds read low 1.01 | locus YAL021C, strain ccr4, active compounds read low 0.999 | locus YAL026C, strain drs2, active compounds read low 1 | locus YAL030W, strain snc1, active compounds read low 0.994 | locus YBL061C, strain skt5, active compounds read low 0.99 | locus YBR009C, strain hhf1, active compounds read low 0.98 | locus YBR021W, strain FUR4, active compounds read low 0.984 | locus YBR023C, strain chs3, active compounds read low 0.998 | locus YBR171W, strain sec66, active compounds read low 0.99 | locus YBR229C, strain ROT2, active compounds read low 1 | locus YBR231C, strain swc5, active compounds read low 1 | locus YBR279W, strain paf1, active compounds read low 1 | locus YCL011C, strain gbp2, active compounds read low 1 | locus YCL016C, strain dcc1, active compounds read low 0.999 | locus YCL029C, strain bik1, active compounds read low 0.988 | locus YCL069W, strain vba3, active compounds read low 0.996 | locus YCR088W, strain abp1, active compounds read low 0.983 | locus YDL005C, strain med2, active compounds read low 0.975 | locus YDL035C, strain GPR1, active compounds read low 0.99 | locus YDL040C, strain nat1, active compounds read low 0.994 | locus YDL074C, strain BRE1, active compounds read low 0.982 | locus YDL101C, strain DUN1, active compounds read low 1.01 | locus YDL134C, strain PPH21, active compounds read low 1 | locus YDL185W, strain tfp1, active compounds read low 0.997 | locus YDL192W, strain arf1, active compounds read low 0.988 | locus YDR001C, strain nth1, active compounds read low 0.998 | locus YDR069C, strain doa4, active compounds read low 0.996 | locus YDR101C, strain arx1, active compounds read low 0.983 | locus YDR150W, strain NUM1, active compounds read low 1 | locus YDR159W, strain sac3, active compounds read low 0.94 | locus YDR162C, strain NBP2, active compounds read low 0.999 | locus YDR195W, strain ref2 0.973 | locus YDR297W, strain sur2, active compounds read low 0.985 | locus YDR318W, strain mcm21, active compounds read low 0.96 | locus YDR334W, strain swr1, active compounds read low 1.01 | locus YDR335W, strain msn5, active compounds read low 1.01 | locus YDR388W, active compounds read low 0.985 | locus YDR392W, strain spt3, active compounds read low 0.91 | locus YDR502C, strain sam2, active compounds read low 0.977 | locus YEL003W, strain gim4, active compounds read low 1 | locus YEL037C, strain rad23, active compounds read low 1.01 | locus YEL061C, strain CIN8 (second series), active compounds read low 1 | locus YEL061C, strain CIN8, active compounds read low 0.999 | locus YER015W, strain faa2, active compounds read low 1 | locus YER016W, strain bim1, active compounds read low 0.986 | locus YER110C, active compounds read low 0.996 | locus YER111C, strain swi4, active compounds read low 0.998 | locus YER155C, strain BEM2 (second series), active compounds read low 0.99 | locus YER155C, strain BEM2, active compounds read low 0.976 | locus YER167W, strain BCK2, active compounds read low 0.958 | locus YFR010W, strain ubp6, active compounds read low 0.998 | locus YGL078C, strain dbp3, active compounds read low 0.996 | locus YGL086W, strain mad1, active compounds read low 0.978 | locus YGL167C, strain pmr1, active compounds read low 0.977 | locus YGL173C, strain kem1, active compounds read low 1 | locus YGL227W, strain vid30, active compounds read low 0.992 | locus YGL240W, strain doc1, active compounds read low 1.02 | locus YGL248W, strain PDE1, active compounds read low 0.996 | locus YGL253W, strain hxk2, active compounds read low 1.02 | locus YGR078C, strain PAC10, active compounds read low 1.01 | locus YGR135W, strain pre9, active compounds read low 0.997 | locus YGR229C, strain SMI1, active compounds read low 0.993 | locus YGR252W, strain gcn5, active compounds read low 0.922 | locus YHR013C, strain ard1, active compounds read low 0.966 | locus YHR027C, strain rpn1, active compounds read low 1.02 | locus YHR030C, strain SLT2, active compounds read low 0.995 and 1.01 | locus YHR079C, strain IRE1 (second series), active compounds read low 0.981 | locus YHR079C, strain IRE1, active compounds read low 1.01 | locus YHR094C, strain hxt1, active compounds read low 0.989 | locus YHR129C, strain ARP1, active compounds read low 0.993 | locus YHR142W, strain chs7, active compounds read low 1.01 | locus YHR200W, strain rpn10, active compounds read low 0.987 | locus YIL066C, strain RNR3, active compounds read low 1 | locus YIL073C, strain SPO22, active compounds read low 0.998 | locus YIL125W, strain kgd1, active compounds read low 0.996 | locus YIR030C, strain dcg1, active compounds read low 0.986 | locus YJL092W, strain hpr5, active compounds read low 0.994 | locus YJL095W, strain BCK1 (second series), active compounds read low 1 | locus YJL095W, strain BCK1, active compounds read low 0.989 and 0.952 | locus YJL115W, strain asf1, active compounds read low 1 | locus YJL129C, strain trk1, active compounds read low 0.94 | locus YJL134W, strain LCB3, active compounds read low 1 | locus YJL154C, strain vps35, active compounds read low 1 | locus YJL164C, strain tpk1, active compounds read low 0.99 | locus YJL166W, strain qcr8, active compounds read low 1.01 | locus YJL168C, strain set2, active compounds read low 0.99 | locus YJL187C, strain SWE1 (second series), active compounds read low 1 | locus YJL187C, strain SWE1, active compounds read low 0.998 | locus YJR043C, strain POL32, active compounds read low 0.953 | locus YJR066W, strain TOR1, active compounds read low 0.975
active: locus YDR137W, strain rgp1, active compounds read low 0.802
